SMILES strings stand for the structures. “And” between values parts separate entries of the source, which are not always exact repeats. Identical values can stand only once. The campaign covered roughly 1,100 compounds. About 260 (24%) were called active. The list is a sample of the results. A number with no mark means an inactive call.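 How the source made its calls: active means surface receptor percent response at or below 58%, roughly 3 SD from nonfluorescent compounds; inactive means the rest.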

In this assay the target is Beta-2 adrenergic receptor (Homo sapiens) (UniProt P07550). Nature of the assay: beta2AR agonists via receptor internalization, confirmation, cell-based, FAP fluorogen, flow cytometry, single point, cherry pick 1 (AID 540358). Particulars: Am2.2-beta2AR cells, at 10 µM, active compounds read low. On the technique in general: Flow cytometry measures light scatter and fluorescence of single cells or particles in a stream.
Chain of Beta-2 adrenergic receptor (Homo sapiens) (P07550 whole entry, looked up): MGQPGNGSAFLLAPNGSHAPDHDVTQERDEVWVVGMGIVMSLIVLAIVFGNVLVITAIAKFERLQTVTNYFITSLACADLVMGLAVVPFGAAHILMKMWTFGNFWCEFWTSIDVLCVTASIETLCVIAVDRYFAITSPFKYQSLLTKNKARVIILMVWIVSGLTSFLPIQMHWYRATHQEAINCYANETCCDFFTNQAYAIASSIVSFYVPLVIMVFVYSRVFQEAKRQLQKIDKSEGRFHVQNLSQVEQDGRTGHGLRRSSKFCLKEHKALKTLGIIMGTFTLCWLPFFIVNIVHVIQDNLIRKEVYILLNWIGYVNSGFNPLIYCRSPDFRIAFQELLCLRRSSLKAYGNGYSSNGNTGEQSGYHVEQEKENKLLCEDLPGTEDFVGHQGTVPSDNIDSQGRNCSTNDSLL
On to `Cc1ccc(Sc2cc(N3CCOCC3)nc(-c3ccccc3)n2)cc1`, for which the percent response (surface receptor) was 22.9% (active). Consider `CC(=O)Nc1ccc(CN2CCC(Oc3ccc(C(=O)N4CCCC4)cc3)CC2)cc1`, for which the percent response (surface receptor) was 104%.

As for `CC(=O)c1ccc(NC(=O)c2ccc3c(Cl)c4c(nc3c2)CCCC4)cc1`, the percent response (surface receptor) is 66.5%. For the compound `CC(=O)Nc1ccc(Nc2c3ccccc3nc3ccccc23)cc1`, the percent response (surface receptor) was 80.8%.

In the case of `COc1ccc2c(c1OC)C(=O)OC2Nc1nc(-c2ccccc2)cs1` (stereo unspecified), the percent response (surface receptor) was 99.6%. `CCCOc1ccc(C(=O)C(CCC(CNCC)C(=O)c2ccc(OCCC)cc2)CNCC)cc1` (stereo unspecified): the percent response (surface receptor) was 61%.

In the case of `Cc1ccc(Cl)cc1NC(=O)CN1CCN(S(=O)(=O)N2CCOCC2)CC1`, the percent response (surface receptor) is 93.5%. Turning to `CSc1ccc(CNC(=O)c2ccc(NC(=O)C3=CSCCO3)cc2)cc1`, the percent response (surface receptor) was 17.5% (active). Turning to `O=C(NCCCn1ccnc1)C1CCCN(S(=O)(=O)c2cc(Cl)ccc2Cl)C1` (stereo unspecified), the percent response (surface receptor) is 17.8% (active). The value for `C=CCNC(=S)N/N=C/c1ccc(C)s1` was 110%. Regarding `CC(=O)c1cccc(NC(=O)COc2ccc(S(=O)(=O)N3CCOCC3)cc2)c1`, the percent response (surface receptor) is 120%. The value for `CCOC(=O)c1ccc(NC(=O)Cn2nnc(-c3ccc(C)cc3)n2)cc1` was 12.3% (active) and 4.86% (active).

Consider `O=S(=O)(Nc1ccc2[nH]ncc2c1)c1ccccc1Cl`, for which the percent response (surface receptor) is 89.6%.

Take `CC(CCc1ccccc1)NCC(O)c1cccc([N+](=O)[O-])c1` (stereo unspecified): the percent response (surface receptor) was 119%. As for `COc1ccc(-n2nc3c(N4CCC(C(=O)NCc5ccccc5)CC4)nnc(C)c3c2C)cc1`, the figure is 152%.

In the case of `O=C(Nc1ccc2c(c1)OCCO2)C(c1ccc(F)cc1)N1CCCCC1` (stereo unspecified), the percent response (surface receptor) is 112%.

On to `CCOc1ccc(NC(=O)COc2ccc(S(=O)(=O)N3CCCC3)cc2)cc1`, for which the percent response (surface receptor) was 104%. As to `O=C1C(=O)N(CC2COc3ccccc3O2)c2ccccc21` (stereo unspecified), the percent response (surface receptor) was 95.3%.

With `CCCN(CCc1ccccc1)C1CCc2c(O)cccc2C1` (stereo unspecified), the percent response (surface receptor) is 111%. Consider `COc1ccc(C(CCNCc2ccccc2F)c2ccc(F)cc2)cc1` (stereo unspecified), for which the percent response (surface receptor) was 109%.

`CCOc1ccccc1NC(=O)COc1ccc(S(=O)(=O)N2CCCC2)cc1`: the percent response (surface receptor) was 128%. Consider `COc1ccc(OC)c(NC(=O)c2sc3nc(C)cc(C)c3c2N)c1`, for which the percent response (surface receptor) is 34.7% (active). The value for `CCN1CCC2(CC1)N=C(c1ccc(F)cc1)C(=S)N2C(=O)c1ccc(C)cc1` was 92.8%; that for `COc1ccc(OC)c(S(=O)(=O)N(C)CC(=O)N2CCN(c3ccccc3)CC2)c1` was 88.9% and 123%; that for `COc1ccc(S(=O)(=O)N2CCCC(C(=O)Nc3ccc(NC(=O)c4ccccn4)cc3)C2)cc1` (stereo unspecified) was 44.1% (active). On to `OC(CNCc1ccc(Cl)c(Cl)c1)c1ccccc1` (stereo unspecified), for which the percent response (surface receptor) is 110%.

In the case of `N#Cc1cccc(NC(=O)COC(=O)c2ccccc2C(=O)c2ccc(Cl)c([N+](=O)[O-])c2)c1`, the percent response (surface receptor) is 85.9%. As for `CCCCCCCCCCOC(=O)Cn1c(COc2ccc(C)cc2)[n+](C)c2ccccc21`, the figure is 108%. Regarding `Cc1cc(S(=O)(=O)N2CCOCC2)ccc1OCC(=O)Nc1cccc(C(F)(F)F)c1`, the percent response (surface receptor) is 99%. The value for `Cc1ccc(OCC(=O)Nc2ccc(-c3nc4ncccc4o3)cc2)cc1` was 38.8% (active) and 23.3% (active); that for `O=C(C1CCN(c2nnc(-n3cccc3)s2)CC1)N1CCc2ccccc2C1` was 146%; that for `CCOc1ccccc1N1C(=O)CC(Sc2nccc(C)n2)C1=O` (stereo unspecified) was 106%.

Turning to `COc1cc(C#Cc2ccc3cc(CCCO)oc(=O)c3c2)cc(OC)c1`, the percent response (surface receptor) is 68.2%. Turning to `COc1ccc(-c2ccnc(SCC(=O)N3CCOCC3)n2)cc1`, the percent response (surface receptor) is 104%. As for `Oc1ccc(N=Cc2sc3ccccc3c2Cl)cc1`, the percent response (surface receptor) is 101%. For the compound `CSc1ccc(CCNC(=O)C2CCN(c3nnc(-n4cccc4)s3)CC2)cc1`, the percent response (surface receptor) is 60.9%.

For the origin of these results see PubChem BioAssay AID540358 (NMMLSC, 2011).
